Drawing on PubChem BioAssay (EPA / NIEHS), this text covers outcome and AC50 for 36 compounds.

Several values for one entry are separate records, joined by “and”; a condition that tells them apart may be missing. Equal values may be shown once. Where a structure was tested more than once in an assay, its records may differ in their call. Activity calls are given as the source filed them. The calls were made as follows: active = hit-call score of the fitted dose curve at least 0.9, where 1 is the maximum; inactive = score below 0.9.

Chain of Tumor necrosis factor (Homo sapiens) (P01375 whole entry, looked up): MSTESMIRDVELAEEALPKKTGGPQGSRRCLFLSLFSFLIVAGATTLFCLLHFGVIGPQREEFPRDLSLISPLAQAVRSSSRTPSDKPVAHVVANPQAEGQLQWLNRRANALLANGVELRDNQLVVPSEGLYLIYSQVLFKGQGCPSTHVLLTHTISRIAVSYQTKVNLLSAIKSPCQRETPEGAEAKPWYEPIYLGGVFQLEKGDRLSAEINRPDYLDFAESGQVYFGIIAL

Read-out in the assay: Tumor necrosis factor (Homo sapiens) (UniProt P01375)
Briefly: BSK_LPS_TNFa: BioMAP Diversity Plus: LPS Assay for Tumour Necrosis Factor alpha (TNFa) Biomarker Activity (AID 2283085). The conditions noted are these: primary human HUVEC with PBMC; actives raise or lower the signal. The protocol:
BSK_LPS is a cell-based, multiplexed-readout assay that uses umbilical vein endothelium and peripheral blood mononuclear cells, a human vascular primary cell co-culture, with measurements taken at 24 hours after chemical dosing in a 96-well plate.BSK_LPS_TNFa is an assay component measured in the BSK_LPS assay. It measures TNF-a antibody related to regulation of gene expression using ELISA technology.Data from the assay component BSK_LPS_TNFa was analyzed into 1 assay endpoint. This assay endpoint, BSK_LPS_TNFa, was analyzed with bidirectional fitting relative to DMSO as the negative control and baseline of activity. Using a type of binding reporter, gain or loss-of-signal activity can be used to understand changes in the signaling as they relate to the gene TNF. Furthermore, this assay endpoint can be referred to as a primary readout, because this assay has produced multiple assay endpoints where this one serves a signaling function. To generalize the intended target to other relatable targets, this assay endpoint is annotated to the cytokine intended target family, where the subfamily is inflammatory factor.
The levels of cell surface (or secreted, indicated by the prefix "s") biomarker endpoints were measured by ELISA. Overt cytotoxicity to cells in confluent adherent cultures (all systems other than the BT system) was assessed by measuring total protein levels using sulforhodamine B (SRB) staining in parallel cultures at the time of biomarker measurements, indicated as SRB endpoints. For proliferation assays for adherent cell types, individual cell types are cultured at sub-confluence and relative cell numbers quantified by SRB staining at time points optimized for each system (48 h: 3C and CASM3C systems; 72 h: BT and HDF3CGF systems; 96 h: SAg system). SRB was performed by staining cells with 0.1% SRB after fixation with 10% TCA and reading wells at 560 nm.Viability and proliferation of PBMC (T cells) was quantified by Alamar Blue reduction for the SAg and BT systems. For PBMC viability (referred to as PBMC Cytotoxicity within the assay endpoint names), cells were plated (75,000/well in a 96-well plate) and then chemical samples added for 1 h before addition of activators, SEB and TSST-1 (20 ng/mL final concentration each). Cells were incubated for 90 h. Then, Alamar Blue (20 uL/well) (Invitrogen, Cat DAL1100) was added for 6 h, and the plates were read with a fluorescence microplate reader at 546/580 nm (excitation/emission). For PBMC proliferation, cells were plated and activated as above but incubated for only 16 h prior to addition of Alamar Blue. Plates were read after 6 h.
Consider `COc1ccc2nc(N)sc2c1`, for which the result was inactive. On to `CN1C(=O)N(C)C(O)C1O` (configuration not stated), for which the outcome was inactive.

In the case of `CC1OC1C1CCC2(C)OC2C1` (configuration not stated), the outcome was inactive.

With `C#CC1(O)CC[C@H]2[C@@H]3CCC4=CCCC[C@@H]4[C@H]3CC[C@@]21C` (some centres not stated), the AC50 (usually the midpoint of the concentration-response curve, whichever way the signal moves) was 33.3 µM (active). Regarding `C=CC(=O)OCC(Br)CBr` (configuration not stated), the concentration at half-maximal activity (AC50) was 11 µM (active). In the case of `CCOC(=O)c1ccccc1C(=C1C=C(Br)C(=O)C(Br)=C1)c1cc(Br)c(O)c(Br)c1`, the AC50 is 19.1 µM (active) and 18.9 µM (active). As for `S=C(NC1CCCCC1)NC1CCCCC1`, the outcome was inactive. For the compound `O=C(c1ccc(O)cc1)c1ccc(O)cc1O`, the result was inactive. Consider `CCCCCCCCCCCCCCCC[N+](C)(C)CC`, for which the concentration at half-maximal activity (AC50) was 4.58 µM (active). With `CCOc1nc(F)cc2nc(S(=O)(=O)Nc3c(Cl)cccc3C(=O)OC)nn12`, the outcome was inactive.

Turning to `CCO[Si](C)(OCC)OCC`, the outcome was inactive. Still for that read-out and setting: as for `c1ccc2c(c1)ccc1cc3c(ccc4ccccc43)cc12`, the entry is “inactive”. Regarding `C=C[Si](OC(C)=O)(OC(C)=O)OC(C)=O`, the outcome was inactive. With `O=Nc1ccc(O)cc1`, the outcome was inactive. `O=C(Cl)c1cc(C(=O)Cl)cc(C(=O)Cl)c1`: the concentration at half-maximal activity (AC50) was 36.7 µM (active). In the case of `CC(C)(c1cc(Br)c(OCCO)c(Br)c1)c1cc(Br)c(OCCO)c(Br)c1`, the result was inactive. As for `Nc1ccc(N)c(Cl)c1`, the outcome was inactive and the AC50 is 11.6 µM (active). With `O=c1c2ccccc2oc2ccccc12`, the result was inactive. In the case of `C=CCOCC(O)CCl` (configuration not stated), the result was inactive. With `C=CC=CC=CCCCCC`, the result was inactive. In the case of `CCO[Si](CCCN=C=O)(OCC)OCC`, the result was inactive. In the case of `C/C=C\C/C=C/CCCCCCCCOC(C)=O`, the half-maximal activity concentration (AC50) was 32.4 µM (active).

Take `c1ccc2c(c1)ccc1ncccc12`: the result was inactive. `CCCCCCCCc1ccc(Nc2ccc(CCCCCCCC)cc2)cc1`: the outcome was inactive. For the compound `O=C(Nc1ccccc1SSc1ccccc1NC(=O)c1ccccc1)c1ccccc1`, the half-maximal activity concentration (AC50) was 5.18 µM (active).

Consider `CCCCC(CC)COCC1CO1` (configuration not stated), for which the result was inactive. In the case of `N#[N+]c1ccc2c(S(=O)(=O)[O-])cccc2c1O`, the result was inactive. On the same count and under the same terms, in the case of `C=CCOc1c(Br)cc(Br)cc1Br` it was “inactive”. On to `O=C1CCCN1CCO`, for which the outcome was inactive. `COCc1c(C(C)C)nc(C(C)C)c(/C=C/[C@@H](O)C[C@@H](O)CC(=O)O)c1-c1ccc(F)cc1`: the outcome was inactive. In the case of `CCCCC(CC)COC(=O)c1ccccc1O` (configuration not stated), the result was inactive. Still for that read-out and setting: as for `c1ccc(-c2ccccn2)nc1`, the entry is “inactive”; as for `CO[Si](OC)(OC)c1ccccc1`, “inactive”; as for `CCCCNc1ccc(NCCCC)c2c1C(=O)c1ccccc1C2=O`, “inactive”.

For `CCCCC/C=C\C/C=C\CCCCCCCC(=O)OC`, the AC50 was 36.1 µM (active).

In the case of `CC(C)C(=O)C(C)C`, the result was inactive.
